# PubChem BioAssay AID1835 (Johns Hopkins Ion Channel Center, 2009)
# About 750 (31%) of roughly 2,400 compounds were called active.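 How the source made its calls: active means median signal gain over dofetilide-blocked control wells reaching their mean plus 3 SD, so readout 1 at least 0; inactive means the rest.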 The list shows a part of the results.
# Target: Voltage-gated inwardly rectifying potassium channel KCNH2 (Homo sapiens) (UniProt Q12809)
# Test: modulators restoring hERG flux under dofetilide – cell-based, thallium flux, duplicate retest, dofetilide IC70, confirmation (AID 1835)
# Conditions: hERG cell line, FluxOR thallium flux, dofetilide-blocked; at 10 µM; hits give high values
# Voltage-gated inwardly rectifying potassium channel KCNH2 (Homo sapiens), sequence (Q12809 whole entry, looked up): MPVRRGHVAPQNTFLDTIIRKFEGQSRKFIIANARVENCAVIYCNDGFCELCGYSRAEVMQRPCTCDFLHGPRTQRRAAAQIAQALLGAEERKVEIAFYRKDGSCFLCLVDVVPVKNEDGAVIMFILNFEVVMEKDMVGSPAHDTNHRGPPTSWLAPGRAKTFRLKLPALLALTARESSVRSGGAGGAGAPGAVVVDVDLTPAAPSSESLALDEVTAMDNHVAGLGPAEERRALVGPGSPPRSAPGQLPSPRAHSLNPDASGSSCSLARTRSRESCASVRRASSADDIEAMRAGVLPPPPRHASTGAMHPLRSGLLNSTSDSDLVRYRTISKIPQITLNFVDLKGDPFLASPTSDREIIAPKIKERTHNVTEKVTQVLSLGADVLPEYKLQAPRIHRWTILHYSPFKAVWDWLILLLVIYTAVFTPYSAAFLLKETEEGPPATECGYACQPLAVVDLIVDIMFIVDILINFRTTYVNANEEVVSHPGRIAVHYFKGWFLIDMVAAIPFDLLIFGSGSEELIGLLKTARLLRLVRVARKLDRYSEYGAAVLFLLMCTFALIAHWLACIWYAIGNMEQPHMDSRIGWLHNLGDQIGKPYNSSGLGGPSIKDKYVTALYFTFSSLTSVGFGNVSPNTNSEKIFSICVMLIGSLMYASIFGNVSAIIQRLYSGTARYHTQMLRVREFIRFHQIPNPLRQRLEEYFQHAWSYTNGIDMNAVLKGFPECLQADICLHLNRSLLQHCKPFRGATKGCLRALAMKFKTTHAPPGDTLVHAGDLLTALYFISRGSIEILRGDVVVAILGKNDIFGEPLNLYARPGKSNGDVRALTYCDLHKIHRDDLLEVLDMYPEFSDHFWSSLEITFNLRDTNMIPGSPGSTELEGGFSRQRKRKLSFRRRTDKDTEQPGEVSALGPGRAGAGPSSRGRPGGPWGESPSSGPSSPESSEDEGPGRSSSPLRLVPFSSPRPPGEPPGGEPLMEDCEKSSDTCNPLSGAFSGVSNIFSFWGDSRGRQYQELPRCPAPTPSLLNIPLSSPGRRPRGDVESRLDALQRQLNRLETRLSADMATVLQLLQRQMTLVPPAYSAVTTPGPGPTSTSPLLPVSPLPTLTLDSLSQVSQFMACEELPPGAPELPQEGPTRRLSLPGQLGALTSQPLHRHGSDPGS
row,Compound,"activity increase over dofetilide control, less the hit threshold"
1,Cc1n[nH]c(C)c1CCNC(=O)C1CCC(=O)N(Cc2ccccc2F)C1 (stereo not given),-15% (inactive)
2,CC(C)(C)c1nc(SCC(=O)N2CCCC2)c2ccccc2n1,-15% (inactive)
3,S=c1[nH]nc(-c2ccccn2)n1/N=C/c1ccc(-c2ccccc2Br)o1,-16% (inactive)
4,O=C(NC1CCCCC1)c1ccc(COCC(F)(F)F)o1,-5% (inactive)
5,CN(C)c1ccc(NC(=O)CCCc2ccccc2)cc1,-19% (inactive)
6,CC12CCC(C(=O)NCc3ccc4c(c3)OCO4)(CC1=O)C2(C)C (stereo not given),5% (active)
7,O=C(NC(=S)Nc1nc(-c2ccccc2)cs1)c1cccs1,17% (active)
8,COc1cc(/C=C/C(=O)O)ccc1OS(=O)(=O)c1cc(C)ccc1C,-26% (inactive)
9,O=C(Nc1ccc(Cl)c(-c2nc3ccccc3[nH]2)c1)c1cccnc1,-43% (inactive)
10,CC(C)NC(=S)NNc1nc2ccccc2s1,-9% (inactive)
11,CCC1CCc2c(sc(NC(=O)C3CC=CCC3C(=O)O)c2C#N)C1 (stereo not given),2% (active)
12,CC(C)(C)c1ccc(C(=O)NC(=S)Nc2nc3c(s2)CCCC3)cc1,13% (active)
13,CC(C)Oc1ccccc1C1(c2ccccc2)NC(=O)NC1=O (stereo not given),-16% (inactive)
14,O=C(O)/C=C/c1cn(-c2ccccc2)nc1-c1ccc(-c2ccc([N+](=O)[O-])cc2)o1,27% (active)
15,COc1ccc2c(C(=O)CN3CCN(c4ccccc4)CC3)c[nH]c2c1,-10% (inactive)
16,C=CCn1c(=S)[nH]c2nc3c(cc2c1=O)CCCC3,-9% (inactive)
17,O=C(N/N=C/c1ccc(Sc2ccccn2)o1)c1cc2ccccc2cc1O,7% (active)
18,CCN(c1ccccc1)S(=O)(=O)c1ccc(NC(=S)NC(=O)c2ccc(Br)o2)cc1,20% (active)
19,CCCCNC(=O)COC(=O)c1ccc(NC(C)=O)cc1,-18% (inactive)
20,NS(=O)(=O)c1ccc(NC(=S)NCc2cccs2)cc1,-9% (inactive)
21,CC(C)N(Cc1ccccc1)C(=S)NC(=O)C1(C)CC1(Cl)Cl (stereo not given),35% (active)
22,CCCCCCc1c(O)nc(SCC(=O)O)[nH]c1=O,-16% (inactive)
23,Cc1ccc(NC(=O)COc2cccnc2[N+](=O)[O-])cc1S(=O)(=O)N1CCOCC1,-24% (inactive)
24,Cc1ccc(CC23CN4CCN(CC(C4)C2O)C3)c(C)c1 (stereo not given),-14% (inactive)
25,N#Cc1ccc(-c2nc3cc(Cl)ccc3c(=O)n2O)cc1,-4% (inactive)
26,CCOc1ccccc1NC(=S)NC(=O)c1ccco1,3% (active)
27,O=C(NN1C(=O)C2C(c3ccccc3)C=CC(c3ccccc3)C2C1=O)c1ccncc1 (stereo not given),-56% (inactive)

row,Compound,"activity increase over dofetilide control, less the hit threshold"
1,O=C1c2cccc3cccc(c23)C(=O)C1(O)O,-24% (inactive)
2,CCn1c(=O)c(-[n+]2ccccc2)c(O)c2ccccc21,-15% (inactive)
3,Cc1ccc(F)cc1CNC(=O)C1CCC(=O)N(C2CC2)C1 (stereo not given),-7% (inactive)
4,Fc1ccc(N2CCN(c3ccc4c(C(F)(F)F)cc(C(F)(F)F)nc4n3)CC2)cc1,-8% (inactive)
5,CCOc1ccc(C(=O)N/N=C/c2cc([N+](=O)[O-])cs2)cc1,0% (inactive)
6,CCC(C)N(C(=O)CSc1nnc(NC(C)C)s1)C1CCS(=O)(=O)C1 (stereo not given),-11% (inactive)
7,O=c1[nH]c2ccc(S(=O)(=O)NCc3ccccc3)cc2[nH]1,-5% (inactive)
8,O=C(NC(=S)N1CCN(c2ccccc2)CC1)c1ccccc1,16% (active)
9,O=C(COC(=O)c1cc[n+]([O-])cc1)Nc1cc([N+](=O)[O-])ccc1Cl,-20% (inactive)
10,O=C(CN1CCCCCCC1)Nc1cccc(Cl)c1Cl,-14% (inactive)
11,COc1cc(S(=O)(=O)Nc2c(C)cc(C)cc2C)ccc1Cl,-10% (inactive)
12,Cc1ccc(CNC(=O)c2ccc(CNc3c(N4CCCC4)c(=O)c3=O)cc2)cc1,-7% (inactive)
13,CCOc1ccc(NC(=S)NC(=O)c2ccco2)cc1,10% (active)
14,CCCCCOCC1CC(C/C(C)=N/Nc2nc(-c3ccccc3)cs2)C(=O)O1 (stereo not given),-5% (inactive)
15,O=C(O)c1cc(NN=C2c3ccccc3-c3ccccc32)ccc1Cl,-4% (inactive)
16,Cn1c(=O)c2c(nc(Cl)n2CC(=O)N2CCCCC2)n(C)c1=O,-11% (inactive)
17,Cc1oc(/N=C/c2ccc(F)cc2)c(C#N)c1C,-20% (inactive)
18,O=C(CN(C(=O)CNS(=O)(=O)c1ccc(F)cc1)c1cccc(F)c1)NCC1CCCO1 (stereo not given),-17% (inactive)
19,CCCCNC(=S)NC(=O)c1ccc([N+](=O)[O-])cc1,-4% (inactive)
20,C=CCn1c2ccccc2c(=O)c2cc(C#Cc3ccsc3)ccc21,17% (active)
21,N#CC(=C1SC=CS1)c1nc(-c2ccccc2)cs1,-7% (inactive)
22,CC(C)(C)c1ccc(C(=O)NC(=S)N2CCCCCC2)cc1,16% (active)
23,CCOc1ccc(NC(=S)NS(=O)(=O)c2cc(Br)ccc2OCC)cc1,37% (active)
24,NC(=O)c1nn2c(C(F)(F)F)cc(-c3ccccc3)nc2c1Br,-8% (inactive)
25,Cc1ccc(-c2nc(N)s[n+]2-c2ccccc2)cc1,17% (active)
26,Cc1ccccc1-n1c(SCC(=O)N(C)C2CCS(=O)(=O)C2)nnc1-c1ccncc1 (stereo not given),-8% (inactive)
27,Cc1ccc(NC(=O)c2ccc(NC3=NC4CS(=O)(=O)CC4S3)cc2)cc1 (stereo not given),-14% (inactive)

row,Compound,"activity increase over dofetilide control, less the hit threshold"
1,Cc1ccc(C(C)NC(=S)NC2CCCCC2)cc1C (stereo not given),-6% (inactive)
2,Cc1nnc2c(SC(C)C)nc3ccccc3n12,-19% (inactive)
3,Cc1cc(=O)oc2c3c(cc(OCC(=O)N[C@@H](Cc4ccccc4)C(=O)O)c12)OC(C)(C)CC3,-3% (inactive)
4,Cc1cc(C)c2nc(NC(=O)C3CCCO3)sc2c1 (stereo not given),-8% (inactive)
5,Fc1cccc2sc(Nc3nc4c(F)cccc4s3)nc12,22% (active)
6,Cc1cc(C)n2nc(SCC(=O)NC3CCCCC3C)nc2n1 (stereo not given),-19% (inactive)
7,O=C(CSc1nc(N2CCCCC2)nc(N2CCCCC2)n1)c1ccccc1,-16% (inactive)
8,O=S(=O)(NC(=S)NC1CCCCC1)c1ccc(Cl)cc1,10% (active)
9,O=C(COc1coc(CN2CCc3ccccc3C2)cc1=O)Nc1cccc(Cl)c1,-17% (inactive)
10,Cc1ccc2oc3c(c(=O)c2c1)C(c1cccs1)N(CCCN(C)C)C3=O (stereo not given),11% (active)
11,CCn1c(O)c(N=NC(=O)CNC(=O)c2ccccc2F)c2ccccc21,-7% (inactive)
12,CCOc1c(OC)ccc2c3c(c(=O)oc12)CCCC3,-20% (inactive)
13,CCn1cc(C(=O)NCCN(C)C)c(=O)c2cc(F)c(N3CCN(C)CC3)cc21,-17% (inactive)
14,CCOc1ccc(NC(=O)c2ccc(NC(=O)CSc3nc4ccccc4c(=O)[nH]3)cc2)cc1,-17% (inactive)
15,CCOC(=O)N1CCN(C(=O)c2ccc(CN(c3ccc(C)c(C)c3)S(C)(=O)=O)cc2)CC1,8% (active)
16,Cc1cc(=O)[nH]c(=S)n1-c1ccccc1,-14% (inactive)
17,C=CCn1c(=S)[nH]c2scc(-c3ccc(C)o3)c2c1=O,72% (active)
18,N#C/C(=N\Nc1ccccc1F)c1nc(-c2ccccc2)cs1,-14% (inactive)
19,CC1(C)CC2(CCO1)C(Nc1ccccc1)=NC(=S)N2CC(N)=O (stereo not given),-15% (inactive)
20,C=CCNC(=S)NC(=O)c1ccc(C)c(Br)c1,-8% (inactive)
21,COC(=O)CSc1nnc(COc2ccc3ccccc3c2)o1,-10% (inactive)
22,Cc1cccc(N2CCN(C(=O)C3CCN(S(=O)(=O)c4cccnc4)CC3)CC2)c1C,-8% (inactive)
23,O=c1c2cccnc2[nH]c(=S)n1CCC1=CCCCC1,-3% (inactive)
24,Cc1ccc(OCC(=O)Nn2cnc3ccccc32)cc1,-11% (inactive)
25,CCN(CC)c1ccc(NC(=S)NC(=O)c2ccco2)cc1,48% (active)
26,O=C1C=C(NCCN2CCOCC2)C(=O)c2cnccc21,-3% (inactive)
27,Cc1cccc(C(=O)NC(=S)N2CCc3ccccc3C2)c1,32% (active)

row,Compound,"activity increase over dofetilide control, less the hit threshold"
1,O=C(NCC1CCCO1)c1ccc2c(=O)n(Cc3ccco3)c(SCC(=O)N3CCCC3)nc2c1 (stereo not given),0% (inactive)
2,Cc1ccc(CNS(=O)(=O)c2ccc(C(F)(F)F)cc2)n1C,-18% (inactive)
3,CCOC(=O)c1sc2nc(Cc3ccc(Cl)cc3)[nH]c(=S)c2c1C,52% (active)
4,CC(=O)Nc1ccccc1NC(=O)C/C(C)=N/NC(=O)c1ccc([N+](=O)[O-])c(Cl)c1,-13% (inactive)
5,Nc1nc2n(n1)C1(CCCCC1)C1=C(CCCC1)N2,-26% (inactive)
6,S=c1nc(C2CCCCC2)[nH]c2ccccc12,4% (active)
7,CCOP(=O)(OCC)C(NC(=O)c1ccc(OC)c(OC)c1)c1ccccc1 (stereo not given),-14% (inactive)
8,Cc1cccc(NC(=S)NC(=O)c2cc(-c3ccccc3)nc3ccccc23)c1,8% (active)
9,CCOC(=O)NC(=S)Nc1ccc(C(C)(C)C)cc1Br,23% (active)
10,CN(Cc1ccccc1)C(=S)NC(=O)c1cccs1,10% (active)
11,CCOC(=O)C1CCCN(C(=O)CN2C(=O)c3ccccc3C2=O)C1 (stereo not given),-20% (inactive)
12,Nc1nc2c(s1)CCc1c-2cnn1-c1ccccc1,-46% (inactive)
13,CN(C)S(=O)(=O)c1cccc(C(=O)Nc2cccnc2)c1,-6% (inactive)
14,COc1ccc(C(=O)NCc2nnc(SCC(=O)NC3CCCCC3)n2C)cc1,-18% (inactive)
15,CCOC(=O)c1sc(NN=C(C(=O)OC)C(=O)OC)c(C(=O)OCC)c1C,19% (active)
16,Oc1c(Cl)cc(Cl)cc1/C=N/c1nccs1,-11% (inactive)
17,COc1cccc(C(=O)CC(=O)C(=O)Nc2ccc(C)cc2Cl)c1,50% (active)
18,O=c1oc2cc(OCCO)ccc2c2c1CCCC2,-8% (inactive)
19,CCOC(=O)N1CCN(C(=O)c2ccc(C)c(S(=O)(=O)Nc3ccccc3)c2)CC1,-1% (inactive)
20,O=C(O)CN1C(=O)C(=O)N(Cc2ccc(C(F)(F)F)cc2)C1=O,6% (active)
21,O=C(CCc1ccccc1Cl)Nc1ccc(S(=O)(=O)N2CCOCC2)cc1,-6% (inactive)
22,Cn1c2ccccc2c(=O)c2c(=O)n(Cc3ccco3)c(-c3ccc(Cl)cc3Cl)nc21,-10% (inactive)
23,Cc1cccc(N2CCN(C(=O)CNC(=O)c3cccc([N+](=O)[O-])c3)CC2)c1C,13% (active)
24,COC(=O)C1=C(C)N(CC2CCCO2)C(=O)/C1=C\c1ccc(O)cc1 (stereo not given),8% (active)
